Source: PubChem (National Center for Advancing Translational Sciences (NCATS))
A selection: hits, their analogues and other compounds. The true share with any hit is near 21%.
Pf growth 96h: Primary qHTS for delayed death inhibitors of the malarial parasite plastid, 96 hour incubation; actives 6.9% (n = 320,000); P. falciparum luciferase reporter growth, 96 h; Potency, µM (series often up to 28.7 µM), hits mostly inhibitors; active = well fitted inhibition curve with a large enough effect; inconclusive = small, poorly fitted or top-dose-only effect, or another doubt; inactive = no such curve, though single readings can be large or run the other way
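Compounds incubated with erythrocytes infected by luciferase-expressing P. falciparum (2% hematocrit, 0.05% parasitemia final) for 96 hours, 37 C in 5% CO2. Growth inhibition scored as decreased luciferase luminescence.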
CHX counter: Cycloheximide Counterscreen for Small Molecule Inhibitors of Shiga Toxin; cell reporter, cycloheximide protein synthesis inhibition counterscreen; AID 2314, 2010; actives 12% (n = 300,000); max response, %; in the data active = max response mostly above about 13%, no sharp cut-off; inactive = mostly below about 14%; note: read at 38.3 µM for the half of the compounds with a filed dose
Pf growth 48h: Primary qHTS for delayed death inhibitors of the malarial parasite plastid, 48 hour incubation. P. falciparum luciferase growth in erythrocytes, 48 h. Potency, µM (series often up to 28.7 µM), actives largely listed as inhibitors. actives 5.9% (n = 310,000); active = well fitted inhibition curve with a large enough effect; inconclusive = small, poorly fitted or top-dose-only effect, or another doubt; inactive = no such curve, though single readings can be large or run the other way
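First compound was added to culture medium, then infected red cells at 0.1% parasitemia and 2% hematocrit (final). After incubation at 37 C under 5% CO2, luciferase detection reagent was dispensed and light output recorded.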
NS1 function inh: qHTS Assay for Inhibitors of Influenza NS1 Protein Function; AID 2326, 2010; Potency, µM (highest dose often 46.1 µM); actives 0.4% (n = 270,000); note: actives are rising curves; nearly all actives have a fitted effect of over 50% in size
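OD600 was taken as the measure of yeast growth restored by compound in an NS1-expressing S. cerevisiae strain. Cells had been washed out of glucose medium and diluted 1:100 into galactose -URA medium, pH 6.0.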
Shiga toxin inh: A qHTS for Small Molecule Inhibitors of Shiga Toxin; inhibition, % at 38.7 µM; Vero cells, Shiga toxin protein synthesis inhibition reporter; actives 9.2% (n = 290,000); in the data active = inhibition mostly above about 28%, no sharp cut-off; inactive = mostly below about 43%
SARS PLpro yeast: qHTS of Yeast-based Assay for SARS-CoV PLP | S. cerevisiae expressing SARS-CoV PLpro, growth rescue | Potency, µM (top dose mostly 32.9 µM), usual class: activators | actives 0.19% (n = 330,000) | AID 485353, 2010; note: nearly all actives have a fitted effect of over 55% in size
A number is an active result; – = inactive; ? = inconclusive; · = not tested or not shown; [ ] = another dose, or the depositor's remark. Unless noted, calls come from the whole dose curve.

SMILES	Pf growth 96h	CHX counter	Pf growth 48h	NS1 function inh	Shiga toxin inh	SARS PLpro yeast
Clc1ccc(SCCCCN2CCOCC2)cc1	–	–	–	–	–	–
NNC(=O)C(Cc1c[nH]c2ccccc12)NC(=O)c1ccccc1 (stereo not drawn)	–	–	?	–	–	–
COc1ccc(Cl)cc1NC(=S)NCCCN1CCCC1=O	–	–	–	·	–	–
Cn1nccc1C(=O)OCC(=O)Nc1ccccc1Cl	?	–	–	–	–	–
Cc1ccc(C)c(N2CCN(C3CCCCC3NS(=O)(=O)c3ccccc3)CC2)c1 (stereo not drawn)	11.7µM	–	?	–	–	·
CN(Cc1cccc2cnccc12)C(=O)c1cc(COc2ccc(F)cc2Cl)on1	–	22.8	?	–	–	–
COc1ccc(NC(=S)N2CCN(Cc3ccco3)CC2)c(OC)c1	?	–	–	–	–	–
COc1cc(/C=N/NC(=O)c2cccs2)ccc1OCc1ccccc1	?	28.4	?	–	52.8	–
O=C(CN1CCN(C(=O)C2CC2)CC1)Nc1cc(C(F)(F)F)cc(C(F)(F)F)c1	–	·	–	·	·	–
COc1cccc(-c2cn3nc4c(nc3n2)CCCC4)c1	–	16	–	–	–	–
COc1ccc(C(=O)Nc2cc(OCc3ccccc3)c(Cl)cc2Cl)cc1	–	–	–	–	–	–
NNC(=O)c1ccc(Cn2cc(Cl)cn2)o1	–	18.4	–	–	–	–
CCn1c(-c2cccnc2Cl)nc2ccccc21	–	–	–	–	–	–
CCOC(=O)C1(CC2CC2)CCN(C(=O)c2cc(C3CC3)nc3ccccc23)CC1	?	34.3	?	–	55.4	–
CS(=O)(=O)Oc1ccc2c(c1)O/C(=C\C=C\c1ccccc1)C2=O	?	14.6	?	–	36.1	–
CCN1C(=O)[C@H]2[C@@H](c3ccc(-c4ccccc4)cc3)N3CCCC[C@@]3(C(=O)OC)[C@H]2C1=O	?	·	10µM	·	·	–
COc1ccc(C2CC(c3ccccc3)Oc3cc(OC)c(OC)c(OC)c32)cc1 (stereo not drawn)	·	–	·	·	–	·
COCCN(C(=O)c1cc(S(=O)(=O)N2CCCCC2)ccc1Cl)c1c(N)n(CC(C)C)c(=O)[nH]c1=O	–	·	–	·	·	–
CCOc1cc(C(=O)OCC(=O)c2cc(C)n(CC3CCCO3)c2C)ccc1OCC(=O)N1CCOCC1 (stereo not drawn)	–	31.6	–	·	53.2	–
Cn1nnnc1Sc1ncnc2scc(-c3ccc(-c4ccccc4)cc3)c12	·	·	·	·	·	–
Cc1ccc(-c2csc(-c3ccncc3)n2)cc1	–	26	?	–	96	–
O=C1CCCc2nc(N3CCN(C(=O)c4ccco4)CC3)ncc21	9.3µM	20	–	–	25	–
O=C(OCC(=O)C12CC3CC(CC(C3)C1)C2)c1ccccn1	–	–	–	–	–	–
CCOc1cccc(C(=O)Nc2ccccc2C(=O)N2CCN(C)CC2)c1	4.65µM	–	–	–	–	–
COc1cccc(NC(=O)CN2C(=O)NC(C)(c3ccc(C)cc3)C2=O)c1 (stereo not drawn)	–	–	–	–	–	–
SMILES	Pf growth 96h	CHX counter	Pf growth 48h	NS1 function inh	Shiga toxin inh	SARS PLpro yeast
O=C(CSc1ccc(C(F)(F)F)cc1[N+](=O)[O-])Nc1ccc2ccccc2c1	–	–	–	–	–	–
Cc1csc2c(=O)sc(NC(=O)c3ccc(F)cc3)nc12	–	–	–	–	–	–
O=C(Nc1ccccc1)c1ccc(NC(=O)C2CC2)cc1	–	32	–	–	42	–
COc1ccc(CN(C)C(=O)c2cnc(OC)cc2C(F)(F)F)c(OC)c1	–	–	?	–	–	–
CCCCn1c(CCC(=O)O)nc2cc(S(=O)(=O)N(C)C)ccc21	?	–	?	·	–	–
O=C1/C(=C/c2ccccn2)SC(=S)N1c1cccc(O)c1	–	36.4	–	–	38.0	–
O=C(Nc1nccs1)C1CC(=O)N(c2ccc(Cl)cc2)C1 (stereo not drawn)	–	–	–[5.75 µM]	·	–	–
CCOc1ccc(CNC(=O)CCCn2nc(C)c3c(C)n(-c4ccc(C)cc4)nc3c2=O)cc1	–	–	–	–	–	–
COC(=O)c1ccccc1NC(=S)NC(NC(=O)c1ccccc1[N+](=O)[O-])C(Cl)(Cl)Cl (stereo not drawn)	7.4µM	–	–	–	–	–
O=C(NC(=S)Nc1ccc(NC(=O)c2cccs2)cc1)c1cc2ccccc2o1	–	–	3.3µM	–	–	–
CCn1c2ccccc2c2cc(NC(=O)c3ccc(Br)o3)ccc21	·	–	·	–	–	–
CCc1c(C)nc(N)n2c(SCC(=O)Nc3ccccc3OC)nnc12	10.4µM	–	–	–	–	–
O=C(CCCN1C(=O)c2ccccc2C1=O)Nc1ccc2c(c1)OCCO2	?	–	–[5.75 µM]	·	–	–
O=C1c2ccccc2C(=Nc2ccccc2)C1c1cccc(Br)c1 (stereo not drawn)	4.15µM	–	?	–	–	–
COc1ccccc1OCC(=O)Nc1nnc(C2CCCC2)s1	–	15	–	–	–	–
OCc1nc2c(ccc3ccccc32)[nH]1	–	12	–	–	–	–
O=C(NCC1CCN(Cc2cccc(Cl)c2)CC1)C1CCCN(c2ncnc3c2nc2n3CCCCC2)C1 (stereo not drawn)	–	–	?	–	–	–
CCc1cc(=O)oc2cc(C)cc(OCC(=O)NCC(O)c3ccccc3)c12 (stereo not drawn)	?	–	?	–	–	–
Oc1ccc(C[C@H]2CNCCN2CCc2cccc3ccccc23)cc1	4.65µM	·	5.22µM	·	·	–
COc1ccc(CNC(=O)c2cc(-c3cc(C)ccc3O)n[nH]2)cc1	?	–	?	–	–	–
CC(=O)CC(=O)Nc1ccc2ccccc2c1	–	–	–	–	–	–
COc1ccc(NC(=O)COC(=O)CO/N=C(\C)c2ccc3c(c2)OCO3)cc1S(N)(=O)=O	–	·	–	·	·	–
O=c1c(-c2c(O)cc(O)c3c(=O)cc(-c4ccc(O)cc4)oc23)c(-c2ccc(O)cc2)oc2cc(O)cc(O)c12	–	–	–	–	–	–
COC(=O)c1ccccc1S(=O)(=O)N1CCC(C(=O)OC(C)C(=O)NC(N)=O)CC1 (stereo not drawn)	–	–	–	–	–	–
CCCCN(C)c1nc(-c2ccco2)c2c(c1C#N)CC(C)(C)OC2	2.94µM	–	·	–	–	–
O=C1CC(=O)C(n2cncn2)C(c2ccc(Cl)cc2Cl)C1 (stereo not drawn)	–	–	–	–	–	–
CCOC(=O)N1CCN(C/C(Cl)=C/c2ccccc2)CC1	–	14	–	–	20	–
COC(=O)N/N=C/c1cc(OC)c(O)c([N+](=O)[O-])c1	–	92	–	–	77	–
CCOC(=O)CNC(=O)C(Cc1ccccc1)NC(=O)OCc1ccccc1 (stereo not drawn)	–	–	–	·	–	–
COc1ccc(N(CC(=O)Nc2ccc3c(c2)OCCO3)S(=O)(=O)c2cccnc2)cc1	?	20.1	–	–	–	–
